Measured values reported in PubChem BioAssay AID1619 (SRMLSC, 2009).
In all, about 220,000 compounds went through this assay and about 830 (0.38%) were called active.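 How the source made its calls: active means compound inhibiting the enzyme by more than half at any dose during confirmatory dose-response retesting; inconclusive means strong single-dose inhibitors picked by rank but not retested; inactive means the rest.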 The list is a sample of the results. Potency and affinity values are given separately.

Target: Leucine aminopeptidase (Plasmodium falciparum (isolate 3D7)) (UniProt Q8IL11)
Sequence (Q8IL11 whole entry, looked up): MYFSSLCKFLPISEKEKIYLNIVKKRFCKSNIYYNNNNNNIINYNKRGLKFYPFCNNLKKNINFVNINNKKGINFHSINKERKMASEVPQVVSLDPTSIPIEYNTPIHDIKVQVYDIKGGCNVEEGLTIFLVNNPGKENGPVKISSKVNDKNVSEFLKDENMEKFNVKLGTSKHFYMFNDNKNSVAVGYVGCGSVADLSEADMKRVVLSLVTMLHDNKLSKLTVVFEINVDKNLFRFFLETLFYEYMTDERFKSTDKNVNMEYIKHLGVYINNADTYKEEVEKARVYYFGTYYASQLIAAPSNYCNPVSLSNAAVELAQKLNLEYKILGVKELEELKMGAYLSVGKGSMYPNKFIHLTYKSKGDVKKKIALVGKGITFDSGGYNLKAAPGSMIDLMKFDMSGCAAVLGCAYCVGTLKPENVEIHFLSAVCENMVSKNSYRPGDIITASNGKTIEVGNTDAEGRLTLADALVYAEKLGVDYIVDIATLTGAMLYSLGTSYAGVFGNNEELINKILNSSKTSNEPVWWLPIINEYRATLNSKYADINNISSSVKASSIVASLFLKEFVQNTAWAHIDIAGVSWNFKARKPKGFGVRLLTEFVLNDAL
Assay: P. falciparum M17LAP inhibitors, primary screen, biochemical, fluorogenic H-Leu-NHMec substrate, 1536-well (AID 1619);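 further: plate controls were full reaction with DMSO carrier for no effect and no enzyme background for full effect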
Conditions: recombinant M17LAP, H-Leu-NHMec fluorogenic kinetic assay; at 30 µM; active compounds read high

inhibition, inactive:
O=C(CSc1nnc2sc3ccccc3n12)c1ccco1 -1.98%, O=C(CC1SC(=NCCc2ccccc2)N(/N=C/c2cccs2)C1=O)Nc1ccc(Cl)cc1 (stereo not drawn) -1.78%, c1ccc2c(-c3cc(C4CCNCC4)[nH]n3)cccc2c1 -3.07%, CCCc1cc(C(=O)NCc2ccco2)no1 -5.04%, COc1ccccc1CC(=O)NNC(=O)c1cccs1 -2.69%, O=C(CSc1nccc(=O)[nH]1)N1CCN(c2ccccc2)CC1 5.66%, CCOC(=O)COc1ccc(S(=O)(=O)Nc2ccc3c(c2)OCCO3)cc1 2.78%, Cc1cc(C)nc(NC(=O)CSc2nccc(C)n2)n1 5.87%, Cc1ccc(NC(=O)CSc2nc(O)cc(=O)n2C)cc1 7.3%, Cc1cc(=O)[nH]c(SCC(=O)Nc2ccc(C(=O)O)cc2)n1 8.39%, COc1ccc(NC(=O)CSc2nc(C)cc(C(F)(F)F)n2)cc1 19%, COC(=O)c1ccc(NC(=O)CSc2nc(C)cc(=O)[nH]2)cc1 35.4%, COc1ccc(NC(=O)CSc2nc(C)cc(C)n2)cc1 44%, COc1ccc2nc(NC(=O)CSc3nccc(C)n3)sc2c1 1.42%, Cn1c(SCC(=O)Nc2ccc(Br)cc2)nc(O)cc1=O 10.4%, Cc1cc(C)n(-c2nnc(C)n2N)n1 1.79%, COc1ccc(-c2ccn(-c3cccc(F)n3)n2)cc1 10.6%, O=C(N/N=C/c1ccc2c(c1)OCO2)C(=O)Nc1ccccc1 5.86%, CC(=O)c1ccccc1OCCn1nnc(-c2ccc(C)cc2)n1 12.1%, CCCOc1ccc(-c2c(C(=O)N/N=C/c3ccc(C)cc3)nnn2-c2nonc2N)cc1 -4.98%, CCOC(=O)C1=C(Nc2ccc(C)cc2)CC(C)(O)C(C(=O)OCC)C1c1ccccc1 (stereo not drawn) 0.02%, Cc1cc(C)nc(N2CCC(C(=O)Nc3nnc(C)s3)CC2)n1 1.03%, CC(C)(C)Nc1nc2cc([N+](=O)[O-])ccc2o1 2.86%, COc1ccc(NC(=O)CSc2ccc(C)cc2)cc1 -1.37%, Cc1nn(-c2nnc(C)c(=O)[nH]2)c(C)c1SCC(=O)Nc1ccc(C(C)C)cc1 63.3%, Cc1cc(C)nc(SCC(=O)Nc2ccc(N3CCOCC3)cc2)n1 24.8%, COc1ccc(NC(=O)CSc2c(C)n[nH]c2C)cc1 21.7%, Cc1nn(-c2nnc(C)c(=O)[nH]2)c(C)c1SCC(=O)Nc1ccc(F)cc1 46.2%, CCN(CC)c1ccc(NC(=O)CSc2nnc3nc(C)cc(C)n23)cc1 45.5%, COc1ccc(Cc2nn3c(-c4ccccc4OC)nnc3s2)cc1 18.6%, CC1=CC(C)(C)n2c(O)c(N=N)c3c(C)c(C)cc1c32 14.8%, Cc1c(C(=O)NCCSCc2ccccc2Cl)cccc1[N+](=O)[O-] 4.93%, CCOc1ccc(NC(=O)Nc2cc(-c3ccccc3)sc2C(=O)OC)cc1 -2.36%, Cc1cc(C)nc(SCC(=O)Nc2ncc3c(n2)CCCC3=O)n1 -1.93%, Cc1nn(C)cc1CN(C)C(=O)c1nn2c(c1Cl)NC(c1cccs1)CC2C(F)(F)F (stereo not drawn) 11.7%, CC(C)(C)C(=O)N1CCC(O)(CS(=O)(=O)Cc2ccccc2Cl)CC1 13.8%, Cc1ccc(-n2c(SCC(=O)N3CCCc4ccccc43)nnc2-c2cccnc2)c(C)c1 7.68%, Cc1ccc(-n2c(SCC(N)=O)nnc2-c2cccnc2)c(C)c1 1.98%, Cc1cccc(C)c1NC(=S)N1CCC(c2ccccc2)C1 (stereo not drawn) 2.96%, O=c1nc(-c2ccccc2)c2cc(Cl)ccc2[nH]1 3.02%, COc1ccc(/C=C2\CCCC3C2=NN(C(=O)c2scnc2C)C3c2ccc(OC)c(OC)c2)cc1OC (stereo not drawn) -6.36%, Nc1nc2ncc(C(=O)c3cc(F)ccc3O)cc2s1 12.6%, Cc1[nH]nc2ncc(C(=O)c3cc(F)ccc3O)cc12 9.66%, CS(=O)(=O)Nc1nnc(Cc2ccccc2)s1 9.67%, CCCn1c(NCc2cccc(OC)c2O)nc2ccccc21 -4.67%, COc1cc(/C=N/n2c(C)n[nH]c2=S)ccc1OCc1ccc(F)cc1 -2.61%, CC(C)(C)OC(=O)N1CCCC1C(=O)O (stereo not drawn) -3.69%, O=C(Cn1cnc2ccccc2c1=O)c1c[nH]c2ccccc12 11.6%, CCOc1ccc(NC(=O)c2ccc3nccnc3c2)cc1 -3.72%, CC(=O)Nc1ccc2oc(C)nc2c1 0.35%, Cc1ccc(NC(=O)Nc2cccs2)cc1 22.4%, Cc1nc2cc(NC(=O)Nc3ccc(Br)cc3)ccc2o1 -1.6%, CCc1ccc(NC(=O)Nc2cccs2)cc1 38.6%, COc1ccc(NC(=O)Nc2ccc3nccnc3c2)cc1 37.8%, CCn1c(=O)c(C(=O)NCc2cccnc2)c(O)c2ccccc21 2%, CS(=O)(=O)N1N=C(c2ccco2)CC1c1ccccc1Cl (stereo not drawn) 5.77%, CN(C(=O)CSc1nc(-c2ccccc2)c(-c2ccccc2)o1)C1CCS(=O)(=O)C1 (stereo not drawn) 5.76%, NC(=O)c1c(-c2ccc(Cl)cc2Cl)csc1NC(=O)Cc1ccccc1 6.81%, CC(=O)Nc1ccc(NC(=O)CSc2nnc(-c3ccccc3)n2Cc2ccc3c(c2)OCO3)cc1 5.97%, COC(=O)c1[nH]c2c(c1C)C(=O)CCC2 6.36%, CCN1C(=O)/C(=C2\C=Cc3cc(C)ccc3N2CC)OC1=S 1.65%, CCOc1cc(/C=C2\C(=O)N(CCC#N)N=C2C)ccc1OCC(N)=O 4.75%, CC1=NN(Cc2ccccc2)C(=O)/C1=C\c1ccc(N(C)C)cc1 3.83%, CC1=C(C(=O)OC(C)C)C(c2cn(-c3ccccc3)nc2-c2cccs2)NC(=O)N1 (stereo not drawn) 2.02%, COc1ccccc1C(=O)N1CCN(Cc2nc3cc([N+](=O)[O-])ccc3n2C)CC1 6.22%, Cc1cc(S(=O)(=O)Nc2cccc(Cl)c2)c(C)s1 4.03%, COc1cccc(NS(=O)(=O)c2cc(C)sc2C)c1 11.3%, CC(=O)Nc1ccc(C2=NN(C)C(=NCc3ccccc3)SC2)cc1 -2.31%, N=c1n(Cc2ccc(Cl)cc2)c2ccccc2n1CC(O)COc1ccccc1 (stereo not drawn) 6.49%, Cc1c(Cl)cccc1NS(=O)(=O)c1ccc2c(c1)C1C=CCC1C(c1ccc(C(=O)O)cc1)N2 (stereo not drawn) 47.6%, COc1ccc(C(=O)N/N=C(\C)c2ccc3c(c2)C2C=CCC2C(c2ccccc2)N3)cc1 (stereo not drawn) 20.2%, COc1ccc(N2C(=O)C3CCCN3C2c2ccc(C)cc2)cc1Cl (stereo not drawn) -8.88%, CSCCC(NS(=O)(=O)c1ccc(Cl)c(Cl)c1)C(=O)O (stereo not drawn) -4.93%, CSCCC(NS(=O)(=O)c1ccc2ccccc2c1)C(=O)O (stereo not drawn) 12.2%, O=C(NCCn1cc(SCc2ccc(F)cc2)c2ccccc21)c1ccccc1F 12.4%, O=C(O)c1cccc(Cn2c(Cl)c(/C=N/NC(=O)c3cc4ccccc4cc3O)sc2=O)c1 -0.68%, O=C(O)c1cccc(Cn2c(Cl)c(/C=N/NC(=O)c3cccc(O)c3)sc2=O)c1 34%, O=C(O)c1cccc(Cn2c(Cl)c(/C=N/NC(=O)c3ccc(O)cc3)sc2=O)c1 53.6%, O=C(O)c1cccc(Cn2c(Cl)c(/C=N/NC(=O)c3ccccc3O)sc2=O)c1 35.2%, COc1ccc(C(=O)N/N=C/c2sc(=O)n(Cc3cccc(C(=O)O)c3)c2Cl)cc1 43.6%, COC(=O)c1cccc(Cn2c(Cl)c(/C=N/NC(=O)c3ccccc3Cl)sc2=O)c1 13.4%, COC(=O)/C(=N/Nc1cccc(C)c1)N1CCCc2ccccc21 1.03%, Oc1ccc(CCc2n[nH]c(=S)n2-c2ccc(F)cc2)cc1 -8.27%, CCOC(=O)CN1C(=O)C(Sc2n[nH]c(-c3ccccc3)n2)CCc2ccccc21 (stereo not drawn) 16.8%, CCOc1ccccc1N1C(=O)CC(Sc2ncccc2C(=O)O)C1=O (stereo not drawn) 17.5%, COc1ccc(N2C(=O)CC(Sc3n[nH]c(-c4ccc(C)cc4)n3)C2=O)cc1 (stereo not drawn) 51.7%, COc1ccc(N2C(=O)CC(Sc3n[nH]c(-c4ccccc4)n3)C2=O)cc1 (stereo not drawn) 16.4%, COc1cc2ncnc(NCc3ccccc3)c2cc1OC 14.9%, O=S(=O)(c1cccs1)N1CN(Cc2ccccc2)c2nc3ccccc3nc21 -4.62%, CCC(=O)NCc1csc(-c2cccs2)n1 -3.47%, O=C(Nc1cc(N2CCOCC2)ncn1)NC1(C(F)(F)F)Oc2ccccc2O1 5.1%, O=C(NCCN1CCOCC1)NC1(C(F)(F)F)Oc2ccc(Cl)cc2O1 (stereo not drawn) 28.4%, Cn1nc(C(F)(F)F)c(-c2ccc(F)cc2)c1NC(=O)c1cccnc1 -2.14%, COc1ccc(/C=C2\NC(=O)C(C=NCc3ccccc3)=C2O)cc1 0.26%, COc1ccc(-c2nnc(SCC(=O)NCCc3ccccc3)o2)cc1 -10.2%, Cc1ccc(NC(=O)CSc2nnc(CCC(=O)O)c(=O)[nH]2)cc1 13.7%, CCc1ccc(C(=O)CSc2nc3ccccc3c(=O)[nH]2)cc1 -2.74%, Cc1ccc(C(=O)CSc2nc(C)cc(=O)[nH]2)cc1 9.23%, CCCn1c(SCC(=O)c2ccc(CC)cc2)n[nH]c1=O 26.6%, Cc1ccc(C(=O)CSc2nnc(C)s2)cc1 -0.76%, CC(=O)Nc1ccc(NC(=O)CSc2ccc(C)cc2)cc1 -3.31%, Cn1cnnc1SCC(=O)OCN1C(=O)c2ccccc2C1=O 3.47%, Cc1cc(C)nc(SCC(=O)OCN2C(=O)c3ccccc3C2=O)n1 8.29%
